# Measurements published in the supplement of paper PMC11417369.
# The full ranking holds about 25,000 sequences; the median of “ln(normalized median fluorescence intensity)” is about 7.1, and the highest 2% start at about 10. Many of the other results were omitted from the sample, so the highest values are more common in it than they were.
# System: PfSIP2 AP2 domain 1 (GST-tagged)
# Assay: gcPBM binding intensity (ln(normalized median fluorescence intensity)); higher = stronger DNA binding
# Method in brief: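 The binding buffer was 1× PBS containing 1% milk, 0.2 mg/ml BSA, 0.5% salmon testes DNA and 0.03% Triton X-100. In it, GST-tagged P. falciparum DNA-binding domains expressed in E. coli were applied for 1 h to an Agilent 4 × 180k array of primer-extended double-stranded 36-bp intergenic genomic probes plus negative controls. Binding intensity, read with Alexa488 anti-GST antibody and a 488 nm scan, is the highest Masliner-normalised natural-log median intensity across replicate spots of either probe orientation.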
row,Sequence,gcPBM binding intensity (ln)
1,TTAATTAATTTTTCAGTGCAAATAAAAAATATTTAA,7.78
2,GGAGCACCCAGACACACACACACATATATATATATA [CACACA_site336],9.19
3,TTTTTCATATGACACACACACAAAAATAATGTGGAA [CACACA_site7692],6.99
4,ATTTAAAAAAGAAAGGTGCATTTCAATAATGTAAAA [GTGCAC_site9585],11
5,TTTCTTTTTTTTTAATGTACTTTTTTTATAAAAGGT [XGTACX_site5688],7.27
6,TATATATGCATTAAAGTGTTTTTTTTTTTTTTTTTT [CACACA_negctrl_site1353],7.72
7,TACAATATATTTATAGTGCATATTACTTTTAACTTT,8.41
8,GTTCTAATATATTGCACACGTAAAAATATAGGTAAT [CACACA_site886],7.42
9,AGCAAAACAAAAAAATTAAAATTAACATATAATCAT [GTGCAC_negctrl_site393],6.7
10,AAAAAAAAATATAACAGTACATAAACATATGAATAT [XGTACX_site7093],6.91
11,ATTTATTTCTTGTTAGTGCACTTTCTTTGGTAAAAT,11.1
12,TGTGCATAATTTTGTGCACACCACGCTAATAATTTT [CACACA_site2915],10.9
13,TGTACGAGTCGTAGAGTGCAGTCTGGAGAAAAGTAC [GTGCAC_site9683],8.91
14,ATCTTAACTCTATGCACACATAAAAGTATATAAATA [CACACA_site2256],7.7
15,AATTTTGTATAGGTATCACACATGAAATATATTATT [CACACA_site5526],6.98
16,TACATATATATTTGTTCACACACACCCAAAAAAAAA [CACACA_site8788],7.01
17,TATAATAATATAATGGTGCATGTATATAACCATATA,10.7
18,ATAATGAACAAAGTAGTGCACTTTCCTTATCTTTTC,10.9
19,GAACAAATTAAATAGGTGCATTAACATGTTCTATTT [GTGCAC_site9729],10.4
20,ATATGTAAATAAATATGTACTCATTTATTATTTTAT [XGTACX_site8748],7.06
21,ATATATATATAATAAGTGCAAAAAAAAGAAAAAAAT,8.48
22,CAATATATTATATGGGTGCAAACCACATATAAATAA,10.9
23,TGAACACACGAGCACACACACACATCTATATTTATA [CACACA_site6607],7.22
24,ATAGAACAATTCAGAAGTACATAAAAAGAAAAATTT [XGTACX_site3015],6.9

row,Sequence,gcPBM binding intensity (ln)
1,TATAAAAAAAATTGCACACATATTATACAGGACGAC [CACACA_site701],7.96
2,TATTTAAAATAATGTGCAAAAGAATAAATAAATAAA [TGCATGCA_negctrl_site194],7.23
3,ATATATATATATATTACACACTTTTTCTTTTTTTTT [CACACA_site2780],9.47
4,CATAACATAAAATAGGTGCACAAAAATTGTAATTGA,11.2
5,TAATATATTATAAACACATGCACATTAATAATAACT [TGCATGCA_site708],9.16
6,AGAATATATATAATAGTGCAATGTACAATGAACAAA [GTGCAC_site9577],8.01
7,AATATATTGCACCATTGGACCTGAATAATTCTTCCA [CACACA_negctrl_site1071],10.6
8,CATTTTATTTTCTTTGTGCACAAAAATATTTTTTCT,8.78
9,TATAAAAGTGGACACACACACATATATATATATATA [CACACA_site4673],9.47
10,AAATAAAAATTAAAAAAATAGAAACGAATTGAATGC [TGCATGCA_negctrl_site365],7.2
11,TTAATTGACATAAAAAGTACTCATATAGATATGCAC [XGTACX_site6391],8.9
12,ATTTATTTATCTAGCTATTCACCATTTTCTTTTGTT [CACACA_negctrl_site1259],6.61
13,TTTTTAATTTCAATGGTGCAGTAATAATATAATAGT,10.5
14,ACATACATATGTAAATGTACAAAATATCCATAGATT [XGTACX_site2782],6.81
15,TATATATATTTTTGTGTGCACTATAATATGAAAATA,10.8
16,CATATTCCCCCCCACACACACACACGCATACATACC [CACACA_site7148],10.1
17,ATTAAATGCACATATACACACACCCAATTTTAAGTT [CACACA_site3049],7.4
18,TTTGTTTGGTTTTGGTGTACTTTTTTTTTTTTTTCT [XGTACX_site2050],7.16
19,TTTTTCTTTTTTTTTTTAATAATATATAACAAATTT [CACACA_negctrl_site1724],6.81
20,AAAATACACGATAGTTGTACATTAAATGTATACAAT [XGTACX_site360],6.91
21,TATATACATATATGCACACAAAAAAATATATATTTT [CACACA_site1729],7.3
22,ATGCGTTAATCTATATATATTATGTATAGATTTTCA [CACACA_negctrl_site1650],6.81
23,TATAATATAATATATGCACACAAATATGTATATATG [CACACA_site8664],7.15
